Test results from PubChem BioAssay (NCATS).
Records with an inconclusive call do not appear. The source made the active and inactive calls. The call rests on the fitted dose curve; in most records, active means well fitted cell-killing curve with a large enough effect; inconclusive means small, poorly fitted or top-dose-only effect, or effect the other way; inactive means flat fitted curve, though single readings scatter.

Key:
Test in all cases: Primary qHTS to identify gynecologic anti-cancer compounds using libraries of approved drugs and bioactive compounds (AID 1345084); further: nearly all actives have a fitted effect of over 55% in size
[1] = test system: C33A; conditions: Gynecologic cancer cell panel viability, ATPlite luminescence, 48 h; series mostly up to 57.5 µM
Procedure, shortened: (§1)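 Measured: luminescence after ATPlite addition (15 min, RT). Exposure: 48 h, 37 C, 5% CO2.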

[2] = test system: CAOV3; conditions: Gynecologic cancer cell panel viability, ATPlite luminescence, 48 h; series mostly up to 57.5 µM
Procedure, shortened: as §1

[3] = test system: CASKI; conditions: Gynecologic cancer cell panel viability, ATPlite luminescence, 48 h; series mostly up to 57.5 µM
Procedure, shortened: as §1

[4] = test system: Es-2; conditions: Gynecologic cancer cell panel viability, ATPlite luminescence, 48 h; series mostly up to 57.5 µM
Procedure, shortened: as §1

[5] = test system: HeLa; conditions: Gynecologic cancer cell panel viability, ATPlite luminescence, 48 h; series mostly up to 57.5 µM
Procedure, shortened: as §1

[6] = test system: Hek293T; conditions: Gynecologic cancer cell panel viability, ATPlite luminescence, 48 h, control line for the selectivity index; series mostly up to 57.5 µM
Procedure, shortened: as §1

[7] = test system: JEG-3; conditions: Gynecologic cancer cell panel viability, ATPlite luminescence, 48 h; series mostly up to 57.5 µM
Procedure, shortened: as §1

[8] = test system: OV90; conditions: Gynecologic cancer cell panel viability, ATPlite luminescence, 48 h; series mostly up to 57.5 µM
Procedure, shortened: as §1

[9] = test system: PA-1; conditions: Gynecologic cancer cell panel viability, ATPlite luminescence, 48 h; series mostly up to 57.5 µM
Procedure, shortened: as §1

[10] = test system: SKOV3; conditions: Gynecologic cancer cell panel viability, ATPlite luminescence, 48 h; series mostly up to 57.5 µM
Procedure, shortened: as §1

[11] = test system: Tov-21-G; conditions: Gynecologic cancer cell panel viability, ATPlite luminescence, 48 h; series mostly up to 57.5 µM
Procedure, shortened: as §1

[12] = test system: Tov112D; conditions: Gynecologic cancer cell panel viability, ATPlite luminescence, 48 h; series mostly up to 57.5 µM
Procedure, shortened: as §1
On the % scale 0 is the no-effect control and ±100 the full control effect.

Cc1cccc(NC(=O)CN2CCC(c3ccccn3)CC2)c1
inactive: Potency [1] | Potency [2] | outcome [3] | Potency [4] | Potency [5] | Potency [6] | Potency [7] | Potency [8] | Potency [9] | Potency [10] | Potency [11] | Potency [12]

O=C(/C=C/c1ccc(O)c(O)c1)OC[C@H]1O[C@@H](OC2CCCCC2O)[C@H](O)[C@@H](O)[C@@H]1O (stereo partly specified)
inactive: Potency [1] | Potency [2] | outcome [3] | Potency [4] | Potency [5] | Potency [6] | Potency [7] | Potency [8] | Potency [9] | Potency [10] | Potency [11] | Potency [12]

C=C[C@H]1[C@H](O[C@@H]2O[C@H](CO)[C@@H](O)[C@H](O)[C@H]2O)OC=C(C(=O)OC)[C@H]1CCO
inactive: Potency [1] | Potency [2] | outcome [3] | Potency [4] | Potency [5] | Potency [6] | Potency [7] | Potency [8] | Potency [9] | Potency [10] | Potency [11] | Potency [12]

Oc1ccccc1-c1cc(-c2ccccc2F)[nH]n1
inactive: Potency [1] | Potency [2] | outcome [3] | Potency [4] | Potency [5] | Potency [6] | Potency [7] | Potency [8] | Potency [9] | Potency [10] | Potency [11] | Potency [12]

C[C@@H]1O[C@@H](O[C@H]2[C@H](O)[C@@H](O[C@@H]3O[C@H](CO)[C@H](O)[C@H](O)[C@H]3O)[C@H](O[C@H]3CC[C@@]4(C)C(CC[C@]5(C)C4CC=C4[C@@H]6CC(C)(C)CC[C@]6(C(=O)O[C@@H]6O[C@H](CO)[C@@H](O)[C@H](O)[C@H]6O)CC[C@]45C)C3(C)C)O[C@@H]2C(=O)O)[C@H](O)[C@H](O)[C@H]1O (stereo partly specified)
inactive: activity change, negative = cytotoxicity [1] 1.15% [at 11.6 µM] | activity change, negative = cytotoxicity [2] -1.94% [at 11.6 µM] | activity change, negative = cytotoxicity [3] -5.82% [at 11.6 µM] | activity change, negative = cytotoxicity [4] 2.19% [at 11.6 µM] | activity change, negative = cytotoxicity [5] 1.11% [at 11.6 µM] | activity change, negative = cytotoxicity [6] -2.99% [at 11.6 µM] | activity change, negative = cytotoxicity [7] -3.24% [at 11.6 µM] | activity change, negative = cytotoxicity [8] 5.7% [at 11.6 µM] | activity change, negative = cytotoxicity [9] 7.27% [at 11.6 µM] | activity change, negative = cytotoxicity [10] -3.61% [at 11.6 µM] | activity change, negative = cytotoxicity [11] 8.52% [at 11.6 µM] | activity change, negative = cytotoxicity [12] 3% [at 11.6 µM]

C/C(=C\CCC(C)CCO)C(=O)OC[C@H]1O[C@@H](O[C@@H]2OC=C(C(=O)O)[C@H]3CC[C@](C)(O)[C@@H]23)C(O)[C@@H](O)C1O (stereo partly specified)
inactive: Potency [1] | Potency [2] | outcome [3] | Potency [4] | Potency [5] | Potency [6] | Potency [7] | Potency [8] | Potency [9] | Potency [10] | Potency [11] | Potency [12]

CC[C@H]1OC(=O)[C@H](C)[C@@H](O[C@H]2C[C@@](C)(OC)[C@@H](O)[C@H](C)O2)C(C)[C@@H](O[C@@H]2O[C@H](C)C[C@H](N(C)C)[C@H]2O)[C@](C)(O)C[C@@H](C)CN(C)[C@H](C)[C@@H](O)[C@]1(C)O (stereo partly specified)
inactive: Potency [1] | Potency [2] | outcome [3] | Potency [4] | Potency [5] | Potency [6] | Potency [7] | Potency [8] | Potency [9] | Potency [10] | Potency [11] | Potency [12]

CC1OC(OC2C(OC(=O)[C@]34CCC(C)(C)C[C@H]3C3=CCC5[C@@]6(C)CC[C@H](OC7OC(C(=O)O)C(O)C(O)C7O)C(C)(C)C6CC[C@@]5(C)[C@]3(C)CC4O)OC(CO)C2O)C(O)C(O)C1OC1OCC(O)C(O)C1O (stereo partly specified)
inactive: activity change, negative = cytotoxicity [1] 6.97% [at 11.6 µM] | activity change, negative = cytotoxicity [2] 0.294% [at 11.6 µM] | activity change, negative = cytotoxicity [3] 7.85% [at 11.6 µM] | activity change, negative = cytotoxicity [4] -0.633% [at 11.6 µM] | activity change, negative = cytotoxicity [5] 8.57% [at 11.6 µM] | activity change, negative = cytotoxicity [6] 3.77% [at 11.6 µM] | activity change, negative = cytotoxicity [7] 3.79% [at 11.6 µM] | activity change, negative = cytotoxicity [8] -5.89% [at 11.6 µM] | activity change, negative = cytotoxicity [9] 30.3% [at 11.6 µM] | activity change, negative = cytotoxicity [10] -0.208% [at 11.6 µM] | activity change, negative = cytotoxicity [11] 5.56% [at 11.6 µM] | activity change, negative = cytotoxicity [12] -3.39% [at 11.6 µM]

C=C1CC23CC1CCC2C12OC(=O)C(C)(C(O)CC1O)C2C3C(=O)O (stereo unspecified)
inactive: Potency [1] | Potency [2] | outcome [3] | Potency [4] | Potency [5] | Potency [6] | Potency [7] | Potency [8] | Potency [9] | Potency [10] | Potency [11] | Potency [12]

CC1(C)CC[C@]2(C(=O)O[C@@H]3O[C@H](CO)[C@@H](O)[C@H](O)[C@H]3O)CC[C@]3(C)C(=CCC4[C@@]5(C)C[C@H](O)[C@H](O[C@@H]6O[C@H](C(=O)O)[C@@H](O)[C@H](O)[C@H]6O)[C@@](C)(CO)C5CC[C@]43C)C2C1 (stereo partly specified)
inactive: activity change, negative = cytotoxicity [1] -10.3% [at 6.55 µM] | activity change, negative = cytotoxicity [2] 19.8% [at 6.55 µM] | activity change, negative = cytotoxicity [3] -13.7% [at 6.55 µM] | activity change, negative = cytotoxicity [4] -1.31% [at 6.55 µM] | activity change, negative = cytotoxicity [5] -7.43% [at 6.55 µM] | activity change, negative = cytotoxicity [6] -0.0375% [at 6.55 µM] | activity change, negative = cytotoxicity [7] -4.92% [at 6.55 µM] | activity change, negative = cytotoxicity [8] -11.4% [at 6.55 µM] | activity change, negative = cytotoxicity [9] 1.64% [at 6.55 µM] | activity change, negative = cytotoxicity [10] 14.6% [at 6.55 µM] | activity change, negative = cytotoxicity [11] -2.15% [at 6.55 µM] | activity change, negative = cytotoxicity [12] 8.5% [at 6.55 µM]

C/C=C(\C)C(=O)OC[C@H]1O[C@@H](O[C@H]2[C@@H](O[C@H]3O[C@H](COC(=O)/C(C)=C/C)[C@@H](O)[C@H](O)[C@H]3O[C@@H]3O[C@H](CO)[C@@H](O)[C@H](OC(=O)/C(C)=C/C)[C@H]3O)O[C@H](COC(=O)/C(C)=C/C)[C@@H](O)[C@@H]2O)[C@H](O)[C@@H](O)[C@@H]1O
inactive: activity change, negative = cytotoxicity [1] 12.3% [at 11.6 µM] | activity change, negative = cytotoxicity [2] 5.53% [at 11.6 µM] | activity change, negative = cytotoxicity [3] -1.71% [at 11.6 µM] | activity change, negative = cytotoxicity [4] 4.24% [at 11.6 µM] | activity change, negative = cytotoxicity [5] -5.55% [at 11.6 µM] | activity change, negative = cytotoxicity [6] 8.78% [at 11.6 µM] | activity change, negative = cytotoxicity [7] 2.17% [at 11.6 µM] | activity change, negative = cytotoxicity [8] -2.51% [at 11.6 µM] | activity change, negative = cytotoxicity [9] -18.4% [at 11.6 µM] | activity change, negative = cytotoxicity [10] 3.76% [at 11.6 µM] | activity change, negative = cytotoxicity [11] 2.42% [at 11.6 µM] | activity change, negative = cytotoxicity [12] 2.79% [at 11.6 µM]

C=C1C(=O)O[C@@H]2C[C@]3(C)[C@@H](CCC(C)=O)[C@@H]3C[C@H]12
inactive: Potency [1] | Potency [2] | outcome [3] | Potency [4] | Potency [5] | Potency [6] | Potency [7] | Potency [8] | Potency [9] | Potency [10] | Potency [11] | Potency [12]

C=C1CC2C(C)(CCC(=O)O)C(C(C)(C)O)CCC2(C)C2(C(=O)OC)C(=O)C(C)(O)C(=O)C12C (stereo unspecified)
inactive: Potency [1] | Potency [2] | outcome [3] | Potency [4] | Potency [5] | Potency [6] | Potency [7] | Potency [8] | Potency [9] | Potency [10] | Potency [11] | Potency [12]
